Activity calls are given as the source filed them. Rule for the calls: active = hit-call score of the fitted dose curve at least 0.9, where 1 is the maximum; inactive = score below 0.9.

Cellular tumor antigen p53 (Homo sapiens), sequence (P04637 whole entry, looked up): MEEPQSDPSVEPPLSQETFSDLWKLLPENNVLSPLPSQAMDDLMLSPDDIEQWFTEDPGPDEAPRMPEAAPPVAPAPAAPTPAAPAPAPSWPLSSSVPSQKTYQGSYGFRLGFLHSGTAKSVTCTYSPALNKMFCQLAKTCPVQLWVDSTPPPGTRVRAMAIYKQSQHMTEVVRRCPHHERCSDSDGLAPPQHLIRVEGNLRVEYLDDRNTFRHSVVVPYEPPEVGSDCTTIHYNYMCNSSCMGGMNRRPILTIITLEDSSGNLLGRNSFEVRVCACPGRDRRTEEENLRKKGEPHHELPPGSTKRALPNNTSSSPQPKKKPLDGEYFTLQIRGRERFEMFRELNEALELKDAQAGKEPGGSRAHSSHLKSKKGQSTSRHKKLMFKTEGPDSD

The assay addresses Cellular tumor antigen p53 (Homo sapiens) (UniProt P04637). Put plainly: ATG_p53_CIS: Attagene CIS-FACTORIAL HepG2 Assay for human p53 Transcription Factor (AID 2282994). Particulars: HepG2 p53 cis-element reporter, Attagene mRNA; actives raise or lower the signal. Here is the method:
ATG_CIS is a cell-based, multiplexed-readout assay that uses HepG2, a human liver cell line, with measurements taken at 24 hours after chemical dosing in a 24-well plate.ATG_p53_CIS is one of 52 assay component(s) measured or calculated from the ATG_CIS assay. It is designed to make measurements of mRNA induction, a form of inducible reporter, as detected with fluorescence intensity signals by Reverse transcription polymerase chain reaction (RT-PCR) and Capillary electrophoresis technology.Data from the assay component ATG_p53_CIS was analyzed into 1 assay endpoint. This assay endpoint, ATG_p53_CIS, was analyzed with bidirectional fitting relative to DMSO as the negative control and baseline of activity. Using a type of inducible reporter, measures of mRNA for gain or loss-of-signal activity can be used to understand the reporter gene at the transcription factor-level as they relate to the gene TP53. Furthermore, this assay endpoint can be referred to as a primary readout, because this assay has produced multiple assay endpoints where this one serves a reporter gene function. To generalize the intended target to other relatable targets, this assay endpoint is annotated to the dna binding intended target family, where the subfamily is tumor suppressor.
Human liver HepG2 cells are transiently transfected with multiple reporter transcription units (MRTUs) in 6-well plates using FuGene 6 reagent (Roche; 3 ml FuGene/1 mg DNA). The MRTU constructs are regulated by a cis-regulating element (promoter). […] A major difference between the CIS and TRANS system is that in CIS activities of endogenous TFs are measured, whereas the TRANS assay evaluates changes in activities of exogenous, chimeric NR-Gal4 proteins. […] At the end of 24 hour incubation, total RNA was isolated using TriZol reagent (Invitrogen). The isolated RNA is then reverse-transcribed using oligo(dT) primer and Mo-MLV reverse transcriptase (Invitrogen) with DNAse I (Ambion) treatment for 30 min. The one-tenth of the produced cDNA was amplified by PCR using Taq DNA polymerase (Invitrogen) and two reporter sequence-specific primers. The PCR products were fluorescently labeled by primer extension with 6-arboxyfluorescein (6-FAM) 5'-labeled reporter sequence-specific primer (2 min at 95 C, 20 s at 68 C and 10 min at 72 C) and these products were digested with 5U of HpaI (New England Biolabs) for 2h at 37 C. The fragments were purified using Qiaquick PCR columns (Qiagen), analyzed on an ABI 3130xL genetic analyzer (Applied Biosystems) with peak positions identified by using a set of X-rhodamine (ROX)-labeled MapMarker1000 molecular weight standards (BioVentures). The raw capillary electrophoresis data was processed using Attagraph software (Attagene).
`C#C[C@]1(O)CC[C@H]2[C@@H]3CCC4=Cc5oncc5C[C@]4(C)[C@H]3CC[C@@]21C`: the AC50 (commonly the midpoint of the concentration-response curve, whichever way the signal moves) is 24.7 µM (active).
For the molecule `CC1(C)[C@H](C(=O)OCc2cccc(Oc3ccccc3)c2)[C@@H]1C=C(Cl)Cl`, the molecule was classed as inactive.
Same read-out and setting: then `O=C=NC1CCC(CC2CCC(N=C=O)CC2)CC1` (stereo not given), with “inactive”; and `Nc1ccc(F)c([N+](=O)[O-])c1`, with “inactive”.
Still for that read-out and setting: then `CN(C)C(=N)N=C(N)N`, with “inactive”; and `CC(C)=CCCC(C)=CCCC(C)=CCO`, with “inactive”; and `Clc1nc(C(Cl)(Cl)Cl)c(Cl)c(Cl)c1Cl`, with “inactive”.
As to `O=c1cc(-c2ccccc2)oc2cc(O)cc(O)c12`, the AC50 is 3.66 µM (active).
Consider `O=C(OCc1ccccc1)C(=O)OCc1ccccc1`, for which the call was inactive.
As for `C[C@]12CC[C@H]3[C@@H](CCC4=CC(=O)CC[C@@]43C)[C@@H]1CC[C@@H]2C(=O)CO`, the AC50 was 42.5 µM (active).
For `CC1CCC2CC1C2(C)C` (stereo not given), the result was inactive.
`O=C1c2ccccc2C(=O)N1SC1CCCCC1`: the AC50 was 167 µM (active).
Regarding `COc1ccc(OC)c(OC)c1`, the result was inactive.
On the same count and under the same terms, with `O=c1[nH]c(=O)n([C@H]2CCCO2)cc1F` the entry was “inactive”.
In the case of `CC1(C)CCC(C)(C)c2cc(C(=O)Nc3ccc(C(=O)O)cc3)ccc21`, the AC50 is 55.1 µM (active).
Take `CSc1nnc(C(C)(C)C)c(=O)[nH]1`: the outcome was inactive.
For `c1ccc(CCCc2ccccn2)cc1`, the result was inactive.
Still for that read-out and setting: then `CC(=O)[C@H]1CC[C@H]2[C@@H]3CC=C4C[C@@H](O)CC[C@]4(C)[C@H]3CC[C@]12C`, with “inactive”; and `O=C(O)CN(CCN(CC(=O)O)CC(=O)O)CCN(CC(=O)O)CC(=O)O`, with “inactive”.
On the same count and under the same terms, with `O=C(O)c1cccc([N+](=O)[O-])c1` the entry was “inactive”.
Still for that read-out and setting: then `Clc1ccc(Cl)c(Cl)c1Cl`, with “inactive”; and `O=C(O)CCCCCCCC(=O)O`, with “inactive”.
For `CC(C)=CCCC(C)CC=O` (stereo not given), the call was inactive.
Take `CNCCCC12CCC(c3ccccc31)c1ccccc12`: the AC50 is 16 µM (active).
Turning to `C=CC(C)(CCC=C(C)C)OC=O` (stereo not given), the molecule was classed as inactive.
The same measure, in the same setting: with `CCCCCCOC(=O)CCCCC` the entry was “inactive”.
On the same count and under the same terms, then `CC(=O)OCC=Cc1ccccc1`, with “inactive”; and `CC(C)[C@H]1CC[C@@H](C)CC1=O`, with “inactive”.
The same measure, in the same setting: with `CNC[C@H](O)c1cccc(O)c1` the entry was “inactive”; with `N#Cc1ccc(CC(=NNC(=O)Nc2ccc(OC(F)(F)F)cc2)c2cccc(C(F)(F)F)c2)cc1`, “inactive”; with `CCCCNC(=O)NS(=O)(=O)c1ccc(N)cc1`, “inactive”.
In the case of `NCCNCCN`, the molecule was called inactive.
Same read-out and setting: then `CCCCCOC(=O)CCC`, with “inactive”; and `O=C[C@@H](O)[C@H](O)[C@H](O)CO`, with “inactive”.
Regarding `O=C(O)COCCN1CCN(C(c2ccccc2)c2ccc(Cl)cc2)CC1` (stereo not given), the molecule was called inactive.
Still for that read-out and setting: with `CO[Si](CCCn1c(=O)n(CCC[Si](OC)(OC)OC)c(=O)n(CCC[Si](OC)(OC)OC)c1=O)(OC)OC` the entry was “inactive”; with `O=C(O)c1ccc([N+](=O)[O-])cc1`, “inactive”.
The same measure, in the same setting: then `CCN(CC)c1ccc(C(=C2C=CC(=[N+](CC)CC)C=C2)c2ccc(S(=O)(=O)O)cc2S(=O)(=O)[O-])cc1`, with “inactive”; and `O=C(O)C[C@H](O)C[C@H](O)/C=C/c1c(C2CC2)nc2ccccc2c1-c1ccc(F)cc1`, with “inactive”; and `CCCCCCCCCCCCCOS(=O)(=O)O`, with “inactive”.

For the origin of these results see PubChem BioAssay (EPA / NIEHS).
